Screen size: about 55,000 sequences; about 5,800 (11%) were called active. Rule as the data show it: active = GI50 up to about 1.1 µM and inactive = higher. The entries come from a sample that favours actives as a whole. Entries with a potency or affinity are not part of this list.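 Each compound was tested at five concentrations against cells in 96-well plates for 48 hours. GI50 = concentration required for 50% inhibition of growth.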

This experiment relates to CCRF-CEM. Description: NCI tumour cell line growth inhibition, 48 h.
Regarding “[Bis(aminomethyl)dimethylsilane]dichloroplatinum (II), CHEMBL2146201”, the GI50 stood at 3660 nM.

Turning to “[Bis(aminomethyl)pentamethylenesilane]dichloropaltinum(II), CHEMBL2146202”, the GI50 worked out at 202 nM.

“[Bis(aminomethyl)diethylsilane]tetrachloroplatinum(IV), CHEMBL2146203” yielded a GI50 of 283 nM.

On to “mu-(1,7-nanodiamine-N,N')bis-(cis-aminedichloroplatimum (II)), CHEMBL2146215”, for which the GI50 came out at 925 nM.

In the case of “[Bis(aminomethyl)tetramethylenesilane]dichloropaltinum(II), CHEMBL2146205”, the GI50 was 1560 nM.

“[Bis(aminomethyl)pentamethylenesilane]tetrachloropaltinum(IV), CHEMBL2146204” displayed a GI50 of 95.3 nM.

Substance “ACRIFLAVINE HYDROCHLORIDE, CHEMBL5219995” registered a GI50 of 233 nM.

As for CISPLATIN, CHEMBL11359, the GI50 was found to be 1120 nM.

Regarding “[Bis(aminomethyl)dimethylsilane]tetrachloroplatinum(IV), CHEMBL2146190”, the GI50 stood at 805 nM.

In turn, “[Bis(aminomethyl)ethylmethylsilane]tetrachloroplatinum(IV), CHEMBL2146192” showed a GI50 of 381 nM.

In turn, “[Bis(aminomethyl)tetramethylenesilane]tetrachloropaltinum(IV), CHEMBL2146189” yielded a GI50 of 246 nM.

“cis-Bis[[(trimethylsilyl)methyl]amino]tetrachloroplatinum(IV), CHEMBL2146191” displayed a GI50 of 1230 nM.

Source of the values: ChEMBL document CHEMBL1201862, “PubChem BioAssay data set” (2004).
